The results in this text go back to PubChem BioAssay AID1053125 (Broad Institute, 2014).

Potency and affinity values are given separately. Active and inactive are the calls of the source.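 The calls were made as follows: active = viability loss whose fitted half-maximal concentration is at most twice the top valid tested dose; inconclusive = flat curve with 30 to 70% loss, or poor fit; inactive = the rest.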

The test can be described thus: viability loss in HepG2 liver cells – cell-based, ATP luminescence, cherry-pick, set 6, cytotoxicity control, dose response (AID 1053125).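 Also: negative values mean loss of viability signal.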 As to conditions: ATP luminescence (CellTiter-Glo), 72 h; series mostly up to 26 µM.

Regarding `Cc1cc2cc(CNC(=O)c3ccco3)ccc2n1C`, the outcome was inactive.

With `Cc1cccn2c(=O)c3cc(C(N)=S)c(=N)n(CCCOC(C)C)c3nc12`, the result was inactive.

Consider `CCN(CC)c1ccc2cc(C(N)=O)c(=O)oc2c1`, for which the compound was called inactive.

With `Cc1cc(-n2c(=O)c(C#N)cc3c(=O)n4ccccc4nc32)no1`, the outcome was inactive.

`CCc1nc(SCC(=O)c2ccccc2)c2ccccc2n1`: the outcome was inactive.

Consider `CC(C)N1CCc2c(sc(NC(=O)Cc3ccccc3)c2C#N)C1`, for which the result was inactive.

For the compound `CCC(=O)NCCCNc1nc2c(C)cccc2cc1C#N`, the result was inactive.

`Cc1nc(CCNC(=O)Cc2ccc(Cl)cc2)cs1`: the call was inactive.

For `COCCCn1c(=N)c(C(=O)NC2CCCCC2)cc2c(=O)n3ccccc3nc21`, the compound was classed as inactive.

`Cc1ccc2c(c1)N(C(=O)CCC(=O)NCCCN1CCOCC1)CC(C)O2` (stereo not given): the compound was called inactive.

As for `CCOC(=O)C(NC(=O)c1ccccc1)(OCC1(CC)COC1)C(F)(F)F` (stereo not given), the compound was classed as inactive.

As to `CCOC(=O)C1=CN(CC2CCCO2)C=C(C(=O)OCC)C1c1ccccc1C(F)(F)F` (stereo not given), the compound was called inactive.

Take `COc1ccccc1/C=N/Nc1nc(C)cc(=O)[nH]1`: the call was inactive.

In the case of `Cc1cccn2c(=O)c3cc(C(=O)NCC4CCCO4)c(=N)n(CC4CCCO4)c3nc12` (stereo not given), the compound was classed as inactive.

As for `COc1ccc(C2C3=C(CCCC3=O)N(CC(=O)O)C3=C2C(=O)CCC3)cc1`, the compound was classed as inactive.

Regarding `CSc1ccc(Cn2c(C)c(C(=O)NCCC#N)sc2=O)cc1`, the outcome was inactive.

In the case of `Cc1cc(C)nc(SCC(=O)Nc2ccc(S(=O)(=O)Nc3onc(C)c3C)cc2)n1`, the compound was called inactive.

Turning to `Cn1c2ccccc2c(=O)c2ccc(F)cc21`, the compound was called inactive.

As for `CCC(Sc1nc(N)c(NC(=O)c2ccc(OC)cc2)c(=O)[nH]1)C(=O)O` (stereo not given), the result was inactive.

Turning to `COCc1cc(C)nc(SCC(=O)Oc2ccc(Cl)cc2)c1C#N`, the compound was classed as inactive.

For `O=[N+]([O-])c1cccc(-c2n[nH]c(=S)n2-c2ccc(Br)cc2)c1`, the compound was classed as inactive.

Regarding `C=CCN1C(=S)CC(c2ccccc2)=Nc2ccccc21`, the compound was called inactive.

Take `CCc1nc2ccc(C(=O)NCCc3c[nH]c4ccccc34)cn2c1N(C=O)CCC(C)C`: the compound was classed as inactive.

Consider `CCC(C)NC(=S)N1CCN(Cc2ccc3c(c2)OCO3)CC1` (stereo not given), for which the call was inactive.

Consider `CC(=O)c1cc2c(ccc3ccccc32)oc1=O`, for which the compound was called inactive.

Take `C/C(=N\NC(=O)CC#N)c1cc2ccc(O)cc2oc1=O`: the result was inactive.

In the case of `CCC(=O)N1C(C(=O)NCc2ccc(OC)cc2)CSC1c1ccc(OC)cc1` (stereo not given), the compound was classed as inactive.

Turning to `N=c1c(C(=O)NCC2CCCO2)cc2c(=O)n3ccccc3nc2n1Cc1ccc(Cl)cc1` (stereo not given), the result was inactive.

`Cn1c(=N)c(S(=O)(=O)c2ccccc2)cc2c(=O)n3ccccc3nc21`: the compound was classed as inactive.

In the case of `CCOc1ccc(NC(=O)CN(C)C(=O)CCCNC(=O)c2ccc(Cl)cc2)cc1OCC`, the result was inactive.

Turning to `COc1cc(/C=C(\C#N)C(=O)NC(C)C)cc(Cl)c1O`, the call was inactive.

As to `COc1ccccc1C(=O)c1cc2ccc(O)cc2oc1=O`, the call was inactive.

Regarding `CC1(C)CC(=O)C2=C(C1)OC(N)=C(C#N)[C@@H]2c1ccccc1[N+](=O)[O-]`, the outcome was inactive.

With `N#C/C(=C\c1ccc(N2CCOCC2)o1)C(=O)NCCc1ccccc1`, the outcome was inactive.

Regarding `COc1ccc(Br)c(Cn2c(C)c(C(=O)NCc3ccc4c(c3)OCCO4)sc2=O)c1`, the call was inactive.
